How the values were obtained:
Experiment in all cases: DAPPL (digital affinity profiling via proximity ligation, sequencing); 10 mM Tris-HCl pH 7.5, 50 mM NaCl, 1 mM DTT, 4% glycerol, room temperature, 30 min; GST-TFs on glutathione beads, 16-mer random dsDNA library, 0.1% formaldehyde crosslink after washing; high values mean tight binding
Settings in all cases: protein: recombinant; tags: N-terminal GST; dsDNA, one strand shown
ELK1 = target: T1, ELK1 (Homo sapiens, UniProt P19419 1-428)
T1 sequence: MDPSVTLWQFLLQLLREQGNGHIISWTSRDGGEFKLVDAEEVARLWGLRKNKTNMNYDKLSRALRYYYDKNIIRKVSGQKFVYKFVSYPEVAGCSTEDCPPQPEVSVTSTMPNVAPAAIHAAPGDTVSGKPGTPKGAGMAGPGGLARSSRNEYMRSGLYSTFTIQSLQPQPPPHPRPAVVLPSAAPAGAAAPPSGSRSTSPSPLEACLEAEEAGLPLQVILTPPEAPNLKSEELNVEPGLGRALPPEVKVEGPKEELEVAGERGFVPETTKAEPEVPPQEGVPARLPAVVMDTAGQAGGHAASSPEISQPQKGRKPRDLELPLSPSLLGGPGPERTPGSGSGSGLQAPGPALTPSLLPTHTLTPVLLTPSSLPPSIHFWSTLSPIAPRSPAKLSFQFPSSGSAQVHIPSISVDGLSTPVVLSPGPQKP
Outline: (§1)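 Beads coated with glutathione captured GST-fused human transcription factors that had been expressed in yeast, and the factors were then given DNA barcodes and pooled with a tag-only sample. The pools were incubated with 200 nmole of a random double-stranded 16-mer DNA library in Tris/NaCl/DTT/glycerol buffer for 30 min at room temperature, washed, crosslinked with 0.1% formaldehyde and proximity-ligated with BsaI/T4 ligase at 37 °C for 1 h. PCR amplification and Illumina NextSeq500 sequencing came last. Binding signal is each hexamer's read frequency for a factor divided by its frequency for the tag-only sample.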

GABPA = target: T2, GABPA (Homo sapiens, UniProt Q06546 1-454)
T2 sequence: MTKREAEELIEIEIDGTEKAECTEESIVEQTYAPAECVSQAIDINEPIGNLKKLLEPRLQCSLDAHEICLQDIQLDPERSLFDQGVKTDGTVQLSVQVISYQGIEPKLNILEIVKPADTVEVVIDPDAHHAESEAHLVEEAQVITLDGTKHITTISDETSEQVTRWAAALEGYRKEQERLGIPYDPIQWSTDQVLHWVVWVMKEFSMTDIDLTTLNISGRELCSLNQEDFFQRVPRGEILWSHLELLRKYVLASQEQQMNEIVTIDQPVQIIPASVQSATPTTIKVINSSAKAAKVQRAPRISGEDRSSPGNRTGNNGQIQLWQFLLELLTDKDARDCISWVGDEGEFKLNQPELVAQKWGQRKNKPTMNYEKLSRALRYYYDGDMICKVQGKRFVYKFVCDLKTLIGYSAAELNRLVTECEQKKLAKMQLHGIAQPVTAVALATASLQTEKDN
Outline: as §1

ERG = target: T3, ERG (Homo sapiens, UniProt P11308 1-479)
T3 sequence: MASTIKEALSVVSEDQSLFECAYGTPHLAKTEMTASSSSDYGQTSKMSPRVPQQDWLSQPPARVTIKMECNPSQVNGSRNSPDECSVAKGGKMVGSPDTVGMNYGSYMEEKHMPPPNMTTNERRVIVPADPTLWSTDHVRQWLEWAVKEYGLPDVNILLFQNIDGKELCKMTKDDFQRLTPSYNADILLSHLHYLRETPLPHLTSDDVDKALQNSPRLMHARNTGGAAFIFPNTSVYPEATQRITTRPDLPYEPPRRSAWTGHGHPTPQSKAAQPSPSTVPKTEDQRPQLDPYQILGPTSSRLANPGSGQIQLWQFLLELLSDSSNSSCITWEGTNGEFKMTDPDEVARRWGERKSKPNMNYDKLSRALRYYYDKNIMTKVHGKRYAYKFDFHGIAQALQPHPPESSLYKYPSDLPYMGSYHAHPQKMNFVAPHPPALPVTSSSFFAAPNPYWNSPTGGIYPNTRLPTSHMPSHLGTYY
Outline: as §1

ELF1 = ELF1 (Homo sapiens, UniProt P32519 1-619)
Outline: as §1

EHF = target: T4, EHF (Homo sapiens, UniProt Q9NZC4 1-300)
T4 sequence: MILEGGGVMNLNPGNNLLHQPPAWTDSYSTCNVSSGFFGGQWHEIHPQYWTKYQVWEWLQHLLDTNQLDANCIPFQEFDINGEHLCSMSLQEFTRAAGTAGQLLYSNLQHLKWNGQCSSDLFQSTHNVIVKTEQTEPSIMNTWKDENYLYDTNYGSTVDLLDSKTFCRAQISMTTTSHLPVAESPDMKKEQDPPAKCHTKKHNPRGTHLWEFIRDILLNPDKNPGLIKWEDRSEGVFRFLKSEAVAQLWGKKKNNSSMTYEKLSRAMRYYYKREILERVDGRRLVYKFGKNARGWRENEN
Outline: as §1

SPIB = SPIB (Homo sapiens, UniProt Q01892 1-262)
Outline: as §1

ELK3 = target: T5, ELK3 (Homo sapiens, UniProt P41970 1-407)
T5 sequence: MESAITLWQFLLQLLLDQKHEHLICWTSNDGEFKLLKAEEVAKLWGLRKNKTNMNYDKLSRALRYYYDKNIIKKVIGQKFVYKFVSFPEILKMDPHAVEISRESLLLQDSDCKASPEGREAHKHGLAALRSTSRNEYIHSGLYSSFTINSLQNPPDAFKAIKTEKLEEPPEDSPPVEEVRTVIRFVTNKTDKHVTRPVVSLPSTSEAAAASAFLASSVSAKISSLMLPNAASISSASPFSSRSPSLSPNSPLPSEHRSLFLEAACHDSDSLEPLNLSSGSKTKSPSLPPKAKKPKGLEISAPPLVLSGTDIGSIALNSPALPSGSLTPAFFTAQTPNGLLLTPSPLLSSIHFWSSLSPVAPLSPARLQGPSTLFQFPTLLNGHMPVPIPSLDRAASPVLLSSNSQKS
Outline: as §1

SPIC = target: T6, SPIC (Homo sapiens, UniProt Q8N5J4 1-248)
T6 sequence: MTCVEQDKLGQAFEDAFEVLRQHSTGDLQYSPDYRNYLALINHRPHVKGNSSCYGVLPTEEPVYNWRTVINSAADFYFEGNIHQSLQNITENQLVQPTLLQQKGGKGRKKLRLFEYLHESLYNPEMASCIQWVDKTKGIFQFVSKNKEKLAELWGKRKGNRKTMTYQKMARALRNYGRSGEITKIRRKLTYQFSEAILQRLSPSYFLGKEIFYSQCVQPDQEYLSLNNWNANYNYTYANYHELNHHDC
Outline: as §1

ELF4 = ELF4 (Homo sapiens, UniProt Q99607 1-663)
Outline: as §1

Chain of ELF1 (P32519 whole entry): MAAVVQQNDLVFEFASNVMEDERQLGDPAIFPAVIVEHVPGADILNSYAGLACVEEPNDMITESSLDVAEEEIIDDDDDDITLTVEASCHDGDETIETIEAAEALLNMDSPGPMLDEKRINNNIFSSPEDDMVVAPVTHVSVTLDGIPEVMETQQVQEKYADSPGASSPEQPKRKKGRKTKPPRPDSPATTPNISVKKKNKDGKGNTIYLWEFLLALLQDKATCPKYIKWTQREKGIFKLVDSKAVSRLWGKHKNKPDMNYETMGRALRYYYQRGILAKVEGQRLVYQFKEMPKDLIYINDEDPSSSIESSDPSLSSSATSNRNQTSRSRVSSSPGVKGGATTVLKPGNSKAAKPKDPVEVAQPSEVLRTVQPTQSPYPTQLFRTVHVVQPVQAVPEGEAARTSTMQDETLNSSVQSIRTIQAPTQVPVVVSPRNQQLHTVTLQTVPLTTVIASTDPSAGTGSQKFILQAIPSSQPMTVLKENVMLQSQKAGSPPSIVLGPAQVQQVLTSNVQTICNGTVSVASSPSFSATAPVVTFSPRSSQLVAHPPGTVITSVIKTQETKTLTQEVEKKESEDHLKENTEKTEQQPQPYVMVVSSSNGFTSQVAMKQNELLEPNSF
Chain of ELF4 (Q99607 whole entry): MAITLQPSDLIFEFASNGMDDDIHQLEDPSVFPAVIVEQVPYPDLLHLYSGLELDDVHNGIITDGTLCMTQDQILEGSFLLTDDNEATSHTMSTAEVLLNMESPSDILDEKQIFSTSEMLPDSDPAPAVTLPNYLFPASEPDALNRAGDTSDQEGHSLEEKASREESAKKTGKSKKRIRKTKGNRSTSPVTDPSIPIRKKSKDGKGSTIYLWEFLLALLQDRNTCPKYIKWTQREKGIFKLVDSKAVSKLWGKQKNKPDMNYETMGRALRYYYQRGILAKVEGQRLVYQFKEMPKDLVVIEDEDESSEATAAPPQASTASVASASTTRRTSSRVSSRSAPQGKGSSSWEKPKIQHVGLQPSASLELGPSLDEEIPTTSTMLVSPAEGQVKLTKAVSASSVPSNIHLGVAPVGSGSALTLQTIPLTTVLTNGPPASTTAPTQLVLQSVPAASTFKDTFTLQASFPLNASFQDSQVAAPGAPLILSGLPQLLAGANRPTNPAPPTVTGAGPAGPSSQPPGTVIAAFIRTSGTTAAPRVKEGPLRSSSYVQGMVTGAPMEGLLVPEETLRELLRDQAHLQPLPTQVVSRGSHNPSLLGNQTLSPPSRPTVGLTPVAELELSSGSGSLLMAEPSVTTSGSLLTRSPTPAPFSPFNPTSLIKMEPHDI
Chain of SPIB (Q01892 whole entry): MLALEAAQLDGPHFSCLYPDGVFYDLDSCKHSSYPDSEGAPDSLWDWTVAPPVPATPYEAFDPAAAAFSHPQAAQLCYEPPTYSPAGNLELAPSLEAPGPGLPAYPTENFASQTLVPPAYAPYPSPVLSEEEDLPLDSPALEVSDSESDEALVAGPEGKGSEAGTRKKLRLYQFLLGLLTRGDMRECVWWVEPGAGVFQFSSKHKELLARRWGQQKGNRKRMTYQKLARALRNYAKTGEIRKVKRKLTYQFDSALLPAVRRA

GCTGGT was tested, and the binding signal (ELK1) was 1.23 fold enrichment (6-mer frequency, TF over GST control), the binding signal (GABPA) was 1.15 fold enrichment (6-mer frequency, TF over GST control) and the binding signal (ERG) was 1.28 fold enrichment (6-mer frequency, TF over GST control). The binding signal (ELF1) was 1.04 fold enrichment (6-mer frequency, TF over GST control), the binding signal (EHF) was 1.2 fold enrichment (6-mer frequency, TF over GST control) and the binding signal (SPIB) was 1.18 fold enrichment (6-mer frequency, TF over GST control). The binding signal (ELK3) was 1.19 fold enrichment (6-mer frequency, TF over GST control), the binding signal (SPIC) was 1.08 fold enrichment (6-mer frequency, TF over GST control) and the binding signal (ELF4) was 1.11 fold enrichment (6-mer frequency, TF over GST control).
